Results filed as inconclusive are left out. Active and inactive are the calls of the source. Unless noted, the call rests on the fitted dose curve; in most records, active means well fitted curve in the direction sought with a large enough effect; inconclusive means small, poorly fitted or top-dose-only effect, or another doubt; inactive means no such curve, though single readings can be large; an effect the other way counts as inactive or inconclusive.
Columns and labels:
[1] = qHTS profiling of the MIPE4 collection as inhibitors of Plasmodium falciparum (3D7) proliferation (AID 743344; call rule not given here;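 further: scaled between DMSO vehicle wells and 0.29 µM artemisinin as full inhibition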); details: P. falciparum 3D7 in erythrocytes, SYBR Green DNA fluorescence, 72 h; at 28.5 µM unless noted
Procedure, shortened: (§1)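 Erythrocytes infected with P. falciparum (0.3% parasitemia, 2.5% hematocrit) incubated with compounds 72 h at 37 C, 5% CO2. Lysis with saponin/Triton buffer containing SYBR Green I, overnight at room temperature in the dark; DNA fluorescence (485/535 nm) normalised to 0.29 uM artemisinin and DMSO.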

[2] = qHTS profiling of the MIPE4 collection as inhibitors of Plasmodium falciparum (DD2) proliferation (AID 743345; call rule not given here); details: P. falciparum Dd2 in erythrocytes, SYBR Green DNA, 72 h; at 28.5 µM unless noted
Procedure, shortened: as §1

[3] = qHTS profiling of the MIPE4 collection as inhibitors of Plasmodium falciparum (DD2) proliferation (Rep 2) (AID 743346; call rule not given here); details: P. falciparum Dd2 in erythrocytes, SYBR Green DNA, 72 h; at 28.5 µM unless noted
Procedure, shortened: as §1

[4] = qHTS profiling of the MIPE4 collection as inhibitors of Plasmodium falciparum (HB3) proliferation (AID 743347; call rule not given here;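 further: plate controls were DMSO vehicle wells for no effect and artemisinin wells for full effect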); details: P. falciparum HB3 in erythrocytes, SYBR Green DNA, 72 h; at 28.5 µM unless noted
Procedure, shortened: as §1

[5] = High-throughput drug toxicity screening in the BPDCN cell line Gen2.2 (AID 1224824; call rule not given here;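 further: cells exposed to compounds for 48 h before reading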); details: Gen2.2 BPDCN cells; at 45.8 µM (top of the series) unless noted
Procedure, shortened: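 Gen2.2 cells, 500 per well in phenol red-free RPMI with 10% FBS, exposed to compounds 48 h at 37 C, 5% CO2; viability by CellTiter-Glo luminescence. Percent activity scaled to DMSO (100%) and 9.2 uM bortezomib final (0%).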

[6] = High-throughput drug toxicity screening in the BPDCN cell line Cal-1 (AID 1224825; call rule not given here); details: Cal-1 BPDCN cell viability, qHTS; at 45.8 µM (top of the series) unless noted
Procedure, shortened: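 500 Cal-1 cells/well, RPMI + glutamine + 10% FBS (phenol red-free); cpd added by pin tool; 48 h, 37C, 5% CO2; CTG 15 min RT, lumi read. Normalised: DMSO 100%, bortezomib 9.2 uM 0%.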

[7] = qHTS assay for measurement of the activity of small molecule inhibitors on Zika virus induced Caspase-3 activity in human iPSC derived neural progenitor cells (hNPCs) (AID 1224857); details: hNPCs ZIKV-induced caspase-3/7, Caspase-Glo luminescence, 6 h; series mostly up to 45.7 µM; further: % of control where 0% means no effect; nearly all actives have a fitted effect of over 65% in size
Procedure, shortened: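 Quantitative HTS format: human iPSC neural progenitors, 1 h compound pretreatment, ZIKV 2 FFU/cell for 6 h at 37 C. Percent inhibition derived from luminescent caspase-3/7 signal between uninfected and infected controls.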

[8] = qHTS assay for measurement of the activity of small molecule inhibitors on Zika virus induced Caspase-3 activity in human astrocytoma cells (AID 1224859); details: SNB-19 ZIKV-induced caspase-3/7, luminescence, 6 h; series mostly up to 45.7 µM;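 further: plate controls were ZIKV-infected untreated cells for no effect and uninfected cells for full effect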
Procedure, shortened: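 Readout is luminescence from Caspase-Glo 3/7 added after a 6 h ZIKV infection (2 FFU/cell) of compound-pretreated (1 h) SNB-19 cells; data expressed as % inhibition versus uninfected and infected wells.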

[9] = qHTS Screen of the MIPE 4.0 Collection Against Ewings Sarcoma (TC71) (AID 1259253); details: TC71 Ewing sarcoma viability, CellTiter-Glo, 48 h; series mostly up to 45.8 µM; further: nearly all actives have a fitted effect of over 40% in size; further: potency means the concentration at half of the fitted maximal effect
Procedure, shortened: (§2)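 Cells plated in serum-containing RPMI (5% FBS) and treated with compound dilutions for 48 h. Readout luminescent viability; normalization relied on vehicle (no inhibition) and media-only columns (full inhibition).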

[10] = qHTS Screen of the MIPE 4.0 Collection Against Ewings Sarcoma (EW8) (AID 1259255); details: EW8 Ewing sarcoma viability, CellTiter-Glo, 48 h; series mostly up to 45.8 µM; further: nearly all actives have a fitted effect of over 35% in size; further: potency means the concentration at half of the fitted maximal effect;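 on viability: 100% = DMSO-treated cells and 0% = medium-only wells without cells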
Procedure, shortened: as §2

[11] = qHTS Screen of the MIPE 4.0 Collection Against Ewings Sarcoma (TC32) (AID 1259256); details: TC32 Ewing sarcoma viability, CellTiter-Glo, 48 h; series mostly up to 45.8 µM; further: nearly all actives have a fitted effect of over 45% in size; further: potency means the concentration at half of the fitted maximal effect
Procedure, shortened: as §2

[12] = P-glycoprotein substrates identified in KB-3-1 adenocarcinoma cell line, qHTS therapeutic library screen (AID 1346986); details: KB-3-1 parental cells viability, CellTiter-Glo, 72 h; series mostly up to 44.5 µM; further: nearly all actives have a fitted effect of over 60% in size;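 further: potency means the concentration at half of the fitted maximal effect; potency is for cytotoxicity meaning loss of cell viability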
Procedure, shortened: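 Cells seeded 500/well in DMEM/10% FCS; compounds pinned in dose-response; 72 h incubation; CellTiter-Glo added, 5 min, luminescence. KB-8-5-11 run ±tariquidar to test reversal of P-gp resistance.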

[13] = qHTS profiling for inhibitors of Plasmodium falciparum (HB3) proliferation (AID 743324); details: Plasmodium falciparum HB3 blood-stage proliferation; at 28.7 µM (top of the series) unless noted;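 further: 100% = DMSO vehicle wells and 0% = artemisinin-treated control wells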
Procedure, shortened: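 P. falciparum HB3 grown in erythrocytes (0.3% parasitemia, 2.5% hematocrit final) with compound for 72 h at 37 C, 5% CO2. Parasite DNA detected by SYBR Green after saponin/triton lysis overnight; normalized to 0.29 uM artemisinin and DMSO.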

[14] = Identifying Small Molecule Inhibitors of Pancreatic Cancer Stem Cells (Panc1, Spheroid) (AID 1259359); details: Panc1 spheroid cancer stem cell viability; series mostly up to 46.1 µM;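 further: potency means the concentration at half of the fitted maximal effect; compound exposure lasted 48 h before reading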
Procedure, shortened: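 Endpoint: ATP-based luminescence, 48 h drug exposure. Bortezomib at 9.2 uM final as full-kill control; DMSO vehicle as negative control; activity normalized between vehicle and cell-free wells.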

[15] = Identifying Small Molecule Inhibitors of Pancreatic Cancer Stem Cells (SN12C, Spheroid) (AID 1259360); details: Potency: SN12C spheroid viability; series mostly up to 46.1 µM; further: potency means the concentration at half of the fitted maximal effect;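 on viability (% of control): 100% = DMSO-treated cells and 0% = wells without cells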
Procedure, shortened: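 Cytotoxicity read by CellTiter-Glo luminescence after 48 h compound exposure at 37C; percent activity scaled between DMSO-treated cells and cell-free wells. Spheroid formats used cells pre-formed 14 days in stem cell media on hydrogel.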

[16] = Identifying Small Molecule Inhibitors of Pancreatic Cancer Stem Cells (A278, Adherent) (AID 1259361); details: series mostly up to 46.1 µM; further: nearly all actives have a fitted effect of over 35% in size
Procedure, shortened: (§3)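 Pre-formed 14-day tumor spheroids or adherent cells dosed and incubated 48 h, 37C, 5% CO2. Viability assessed by CellTiter-Glo.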

[17] = qHTS Screen of the MIPE 4.0 Collection Against Ewings Sarcoma (RDES) (AID 1259252); details: RD-ES Ewing sarcoma viability, CellTiter-Glo, 48 h; series mostly up to 45.8 µM; further: potency means the concentration at half of the fitted maximal effect; nearly all actives have a fitted effect of over 35% in size
Procedure, shortened: as §2

[18] = Identifying Small Molecule Inhibitors of Pancreatic Cancer Stem Cells (SN12C, Adherent) (AID 1259358); details: viability/growth inhibition; series mostly up to 46.1 µM;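 further: cell survival measured after 48 h of compound exposure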; further: potency means the concentration at half of the fitted maximal effect
Procedure, shortened: as §3

SMILES	parasite growth, % of DMSO control [1]	parasite growth remaining, % of DMSO control (lower = more inhibition) [2]	parasite growth, % of control (lower = inhibition) [3]	growth, % of control [4]	cell viability, % of control (lower = more cytotoxic) [5]	viability (% of control) [6]	Potency [7]	Potency [8]	Potency [9]	Potency [10]	Potency [11]	Potency [12]	remaining proliferation (% of control), lower = more inhibition [13]	Potency [14]	Potency [15]	IC50 (viability decrease) [16]	Potency [17]	Potency [18]
C=CCc1cccc(C=NNC(=O)CN2CCN(Cc3ccccc3)CC2)c1O	38.6%	23.3%	19.3%	97.7%	67.9%	11.1%	inactive	inactive	4.69 µM (active)	10.5 µM (active)	7.43 µM (active)							
C[C@@H]1[C@H](C)CC[C@]2(C(=O)O)CC[C@]3(C)C(=CC[C@@H]4[C@@]5(C)CC[C@H](O)C(C)(C)[C@H]5CC[C@]43C)[C@@H]12	4.81% [at 57.5 µM]	55.6% [at 57.5 µM]	8% [at 57.5 µM]	3.02% [at 57.5 µM]	41.3% [at 92.2 µM]	29% [at 92.2 µM]	inactive	inactive	1.71 µM (active)	5.4 µM (active)	1.52 µM (active)							
COc1nccc(-c2c(-c3ccc(F)cc3)ncn2C2CCNCC2)n1	36.4%	51.4%	41%	35.6%	136%	73.4%	inactive	inactive	5.9 µM (active)	9.35 µM (active)	16.6 µM (active)	inactive						
CNC(=O)c1cc(Oc2ccc(NC(=O)Nc3ccc(Cl)c(C(F)(F)F)c3)c(F)c2)ccn1	5.25%	33.1%	11.8%	4.74%	16.6%	31.5%	inactive	inactive	20.9 µM (active)	20.9 µM (active)	20.9 µM (active)	18.4 µM (active)	1.38%	20.9 µM (active)	18.7 µM (active)	16.6 µM (active)		
CN(C)S(=O)(=O)c1ccc2c(c1)C(=Cc1cc3c([nH]1)CCCC3)C(=O)N2	22.9%	22.5%	30%	8.5%	119%	35.3%	inactive	inactive	9.35 µM (active)	8.33 µM (active)	3.72 µM (active)							
NCc1c[nH]c(=S)n1[C@H]1CCc2c(F)cc(F)cc2C1	15.7%	12.9%	13.8%	4.48%	61.4%	34.2%	inactive	inactive	20.9 µM (active)	23.5 µM (active)	23.5 µM (active)							
CC1(C)CC(=O)c2c(C(F)(F)F)nn(-c3ccc(C(N)=O)c(NC4CCC(O)CC4)c3)c2C1 (stereo not drawn)	5.39%	8.63%	13%	3.53%	8.13%	13.5%	inactive	inactive	0.0935 µM (active)	0.148 µM (active)	0.0833 µM (active)							
COc1ccc2nc3cc(Cl)ccc3c(Nc3cc(CN4CCCC4)c(O)c(CN4CCCC4)c3)c2n1	7.61%	6.47%	7.91%	13.2%	21.4%	8.39%	inactive	inactive	14.8 µM (active)	26.4 µM (active)	16.6 µM (active)		-0.744%					
CN1N=C(N)c2cn([C@@H]3O[C@H](COP(=O)(O)O)[C@@H](O)[C@@H]3O)c3ncnc1c23	82.4%	100%	67.6%	98.6%	199%	76.2%	inactive	inactive	7.43 µM (active)	13.2 µM (active)	2.64 µM (active)							
CC1(C)C(N(O)C(=O)Nc2ccc(Cl)cc2)N(c2ccc(Cl)cc2)C(=O)N1CC(=O)NN=CC=Cc1ccc([N+](=O)[O-])o1 (stereo not drawn)	5.05%	9.75%			3.85%	2.85%	inactive	inactive	18.7 µM (active)	14.8 µM (active)	18.7 µM (active)							
Fc1ccc(CNc2ncnc3ccc(F)cc23)cc1	300%	90.6%	117%	630%	91.2%	93.2%	inactive	inactive									13.2 µM (active)	
CCC(=O)N1CCN(c2ccc(-n3c(=O)ccc4cnc5ccc(-c6cnc7ccccc7c6)cc5c43)cc2C(F)(F)F)CC1	5.26%	8.22%	8.45%	4.5%	6.39%	20.2%	inactive	inactive	0.0296 µM (active)	0.0332 µM (active)	0.0105 µM (active)	0.075 µM (active)	2.49%		0.0526 µM (active)			37.2 nM (active)
O=c1cc(-c2ccc(O)c(O)c2)oc2cc(O)cc(O)c12	13%		27.8%	14%	264%	68.6%	inactive	inactive	inactive	inactive	inactive	inactive						
CN1CCC[C@H]1CCO[C@](C)(c1ccccc1)c1ccc(Cl)cc1	12.4%	13.4%	23.9%	10.3%	77.3%	50.8%	inactive	inactive									20.9 µM (active)	
O=C(O)c1ccc(O)c2ncc(N3CCOCC3)cc12	15.1%			11%	110%	100%	inactive	inactive							inactive		26.4 µM (active)	inactive

— PubChem BioAssay (NCATS)
